# Several values for one entry are separate records, joined by “and”; a condition that tells them apart may be missing. Identical values can stand only once. In all, about 5,500 compounds went through this assay and about 2,000 (36%) were called active. Inconclusive results (about 18%) are left out. This is one part of the list. Values without a mark were called inactive. No stated cut-off is given here; in the data, active means normalized growth mostly below about 0.91 (no sharp cut-off); inconclusive means no clear call, values can overlap the other calls; inactive means mostly above about 0.92.
# Assay: chemical genetic growth profiling, strain panel (AID 1159580);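 further: tested at 20 µM; growth read once vehicle control cultures reached saturation at 30 °C; 1 = growth at the plate median or of vehicle wells; lower values mean less growth of the strain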
# Settings: S. cerevisiae deletion strains, growth OD
structure (smiles),measurement,setting,value
C=CCc1ccc(O)c(OC)c1,normalized growth,"locus YAL013W, strain DEP1, active compounds read low",0.971
same,normalized growth,"locus YAL021C, strain ccr4, active compounds read low",1.01
same,normalized growth,"locus YAL026C, strain drs2, active compounds read low",1
same,normalized growth,"locus YAL030W, strain snc1, active compounds read low",0.989
same,normalized growth,"locus YBL061C, strain skt5, active compounds read low",0.986
same,normalized growth,"locus YBR009C, strain hhf1, active compounds read low",1.02
same,normalized growth,"locus YBR021W, strain FUR4, active compounds read low",1.05
same,normalized growth,"locus YBR023C, strain chs3, active compounds read low",1
same,normalized growth,"locus YBR171W, strain sec66, active compounds read low",0.994
same,normalized growth,"locus YBR229C, strain ROT2, active compounds read low",0.94
same,normalized growth,"locus YBR231C, strain swc5, active compounds read low",0.907 (active)
same,normalized growth,"locus YBR279W, strain paf1, active compounds read low",0.997
same,normalized growth,"locus YCL011C, strain gbp2, active compounds read low",1.01
same,normalized growth,"locus YCL016C, strain dcc1, active compounds read low",1.01
same,normalized growth,"locus YCL029C, strain bik1, active compounds read low",0.949
same,normalized growth,"locus YCL061C, strain MRC1, active compounds read low",1.01
same,normalized growth,"locus YCL069W, strain vba3, active compounds read low",0.993
same,normalized growth,"locus YCR088W, strain abp1, active compounds read low",0.984
same,normalized growth,"locus YDL005C, strain med2, active compounds read low",1.01
same,normalized growth,"locus YDL035C, strain GPR1, active compounds read low",0.992
same,normalized growth,"locus YDL040C, strain nat1, active compounds read low",0.98
same,normalized growth,"locus YDL074C, strain BRE1, active compounds read low",0.967
same,normalized growth,"locus YDL101C, strain DUN1, active compounds read low",0.961
same,normalized growth,"locus YDL185W, strain tfp1, active compounds read low",0.975
same,normalized growth,"locus YDL192W, strain arf1, active compounds read low",0.896 (active)
same,normalized growth,"locus YDR001C, strain nth1, active compounds read low",0.982
same,normalized growth,"locus YDR069C, strain doa4, active compounds read low",1
same,normalized growth,"locus YDR101C, strain arx1, active compounds read low",0.947
same,normalized growth,"locus YDR137W, strain rgp1, active compounds read low",0.978
same,normalized growth,"locus YDR150W, strain NUM1, active compounds read low",0.938
same,normalized growth,"locus YDR159W, strain sac3, active compounds read low",0.949
same,normalized growth,"locus YDR162C, strain NBP2, active compounds read low",0.967
same,normalized growth,"locus YDR195W, strain ref2",0.925
same,normalized growth,"locus YDR297W, strain sur2, active compounds read low",0.988
same,normalized growth,"locus YDR318W, strain mcm21, active compounds read low",0.925
same,normalized growth,"locus YDR334W, strain swr1, active compounds read low",0.983
same,normalized growth,"locus YDR335W, strain msn5, active compounds read low",0.996
same,normalized growth,"locus YDR388W, active compounds read low",0.944
same,normalized growth,"locus YDR392W, strain spt3, active compounds read low",0.841
same,normalized growth,"locus YDR502C, strain sam2, active compounds read low",0.956
same,normalized growth,"locus YEL003W, strain gim4, active compounds read low",0.994
same,normalized growth,"locus YEL037C, strain rad23, active compounds read low",0.989
same,normalized growth,"locus YEL061C, strain CIN8 (second series), active compounds read low",0.992
same,normalized growth,"locus YEL061C, strain CIN8, active compounds read low",0.923 (active)
same,normalized growth,"locus YER015W, strain faa2, active compounds read low",0.995
same,normalized growth,"locus YER016W, strain bim1, active compounds read low",0.994
same,normalized growth,"locus YER110C, active compounds read low",0.908
same,normalized growth,"locus YER111C, strain swi4, active compounds read low",0.996
same,normalized growth,"locus YER155C, strain BEM2 (second series), active compounds read low",0.789 (active)
same,normalized growth,"locus YER155C, strain BEM2, active compounds read low",0.93
same,normalized growth,"locus YER167W, strain BCK2, active compounds read low",0.911
same,normalized growth,"locus YFR010W, strain ubp6, active compounds read low",0.999
same,normalized growth,"locus YGL078C, strain dbp3, active compounds read low",0.984
same,normalized growth,"locus YGL086W, strain mad1, active compounds read low",0.942
same,normalized growth,"locus YGL167C, strain pmr1, active compounds read low",0.984
same,normalized growth,"locus YGL173C, strain kem1, active compounds read low",1
same,normalized growth,"locus YGL227W, strain vid30, active compounds read low",0.994
same,normalized growth,"locus YGL240W, strain doc1, active compounds read low",0.955
same,normalized growth,"locus YGL248W, strain PDE1, active compounds read low",0.937
same,normalized growth,"locus YGL253W, strain hxk2, active compounds read low",0.994
same,normalized growth,"locus YGR078C, strain PAC10, active compounds read low",0.929
same,normalized growth,"locus YGR135W, strain pre9, active compounds read low",0.926
same,normalized growth,"locus YGR252W, strain gcn5, active compounds read low",1.19
same,normalized growth,"locus YHR013C, strain ard1, active compounds read low",0.997
same,normalized growth,"locus YHR027C, strain rpn1, active compounds read low",1
same,normalized growth,"locus YHR030C, strain SLT2, active compounds read low",0.942 and 0.988
same,normalized growth,"locus YHR079C, strain IRE1 (second series), active compounds read low",0.927
same,normalized growth,"locus YHR079C, strain IRE1, active compounds read low",0.975
same,normalized growth,"locus YHR094C, strain hxt1, active compounds read low",0.939
same,normalized growth,"locus YHR129C, strain ARP1, active compounds read low",0.931
same,normalized growth,"locus YHR142W, strain chs7, active compounds read low",1.01
same,normalized growth,"locus YHR200W, strain rpn10, active compounds read low",0.937
same,normalized growth,"locus YIL066C, strain RNR3, active compounds read low",0.921
same,normalized growth,"locus YIL073C, strain SPO22, active compounds read low",0.947
same,normalized growth,"locus YIL125W, strain kgd1, active compounds read low",0.942
same,normalized growth,"locus YIR030C, strain dcg1, active compounds read low",0.929
same,normalized growth,"locus YJL092W, strain hpr5, active compounds read low",0.987
same,normalized growth,"locus YJL095W, strain BCK1 (second series), active compounds read low",0.992
same,normalized growth,"locus YJL095W, strain BCK1, active compounds read low",0.937 and 0.962
same,normalized growth,"locus YJL115W, strain asf1, active compounds read low",0.982
same,normalized growth,"locus YJL129C, strain trk1, active compounds read low",0.979
same,normalized growth,"locus YJL134W, strain LCB3, active compounds read low",0.937
same,normalized growth,"locus YJL154C, strain vps35, active compounds read low",0.996
same,normalized growth,"locus YJL164C, strain tpk1, active compounds read low",1.02
same,normalized growth,"locus YJL166W, strain qcr8, active compounds read low",1.03
same,normalized growth,"locus YJL168C, strain set2, active compounds read low",0.929 (active)
same,normalized growth,"locus YJL187C, strain SWE1 (second series), active compounds read low",0.978

# From PubChem BioAssay AID1159580 (chemical genetic matrix, 2015)
